# Source: PubChem BioAssay (National Center for Advancing Translational Sciences (NCATS))
# Rows were chosen to be rich in hits. Some 8.7% of all compounds tested hit in one or more screens of this group.
# Vaccinia Venus – vaccinia inhibition (Venus reporter) | Vaccinia virus Venus reporter expression, fluorescence | Potency, µM (highest dose often 36.5 µM), inactives show top-dose activity change, negative = inhibition, usual class: inhibitors | 330,000 tested, 0.46% active; calls by dose curve; tested in A549 cells; further: nearly all actives have a fitted effect of over 30% in size
# AMA1-RON2 inh – disrupts binding of P. falciparum AMA1 to RON2; 360,000 tested, 0.2% active; AlphaScreen AMA1-biotinylated RON2 peptide binding; Potency, µM (titrated, usually from 58.2 µM), without a hit: at the highest dose activity change, negative = inhibition, hits mostly inhibitors;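 further: 0% = vehicle wells and -100% = peptide control; nearly all actives have a fitted effect of over 45% in size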
#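 AMA1 (3D7) with his tag at 25 nM final met compounds first, then biotinylated RON2 peptide at 25 nM; detection used donor plus acceptor beads, 10 µg/mL apiece, read by AlphaScreen after 30 min at room temperature.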
# Pf growth 96h – P. falciparum growth inhibition at 96 hour, primary screen for plastid delayed-death inhibitors | P. falciparum luciferase reporter growth, 96 h | Potency, µM (doses to about 28.7 µM), for the others: at the highest dose activity change, negative = inhibition, hits mostly inhibitors | 320,000 tested, 6.9% active
#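 Two-generation exposure (96 h) targets delayed-death phenotype. Reporter parasites carrying integrated firefly luciferase, in red cells at 2% hematocrit and 0.05% parasitemia final, kept at 37 C, 5% CO2; luminescence loss indicates inhibition.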
# Pf growth 48h – inhibits P. falciparum growth in the first generation, 48 h. AID 504832. 310,000 tested, 5.9% active. Potency, µM (series often up to 28.7 µM), without a hit: at the top dose activity change, negative = inhibition, hits mostly inhibitors. P. falciparum luciferase growth in erythrocytes, 48 h
#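 Parasite viability was followed by luminescence of a genomically integrated firefly luciferase. Cultures held 0.1% parasitemia at 2% hematocrit (final), incubated under 5% CO2 at 37 C.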
# VACV mCherry inh – vaccinia inhibition (mCherry reporter); Vaccinia virus mCherry reporter infection, fluorescence; Potency, µM (doses to about 36.5 µM), inactives show top-dose activity change, negative = inhibition, usual class: inhibitors; 310,000 tested, 0.63% active; calls by dose curve; tested in A549 cells; further: nearly all actives have a fitted effect of over 35% in size
# The depositor's hits bear a star; i = inactive; ? = inconclusive; . = not tested or not shown. Unless noted, the call rests on the fitted dose curve; in most records, active means well fitted curve in the direction sought with a large enough effect; inconclusive means small, poorly fitted or top-dose-only effect, or another doubt; inactive means no such curve, though single readings can be large; an effect the other way counts as inactive or inconclusive. Unless noted, on the % scale 0 is the no-effect control and ±100 the full control effect; potency means the concentration at half of the fitted maximal effect.
SMILES,Vaccinia Venus,AMA1-RON2 inh,Pf growth 96h,Pf growth 48h,VACV mCherry inh
CN(C)S(=O)(=O)c1cc(NC(=O)CNCc2ccccc2)ccc1Cl,-6%,-2%,?,-11%,-7%
COc1ccc(C(=O)c2cn(Cc3ccccc3)c3ccccc3c2=O)cc1OC,-9%,.,.,.,i
CCCCn1c(=N)n(CC(O)c2ccccc2)c2ccccc21 (centres undefined),-14%,-12%,13µM*,2.1µM*,-12%
CC(C)OC(=O)CSc1nnc(-c2cnccn2)n1-c1ccc(Cl)cc1,.,1%,15µM*,?,.
Cc1cc(C(=O)NC2CCCc3c2cnn3-c2ccc(C)c(C)c2)no1 (centres undefined),.,-5%,-8%,-19%,.
O=C(c1cccn2c(=O)c3cc(Cl)ccc3nc12)N1CCOCC1,-11%,-5%,10µM*,13µM*,i
C=CCNC(=O)CSc1ncc2c(n1)-c1c(csc1SC)CC2,-8%,-4%,-14%,0%,-1%
O=C(NCCCN1CCOCC1)c1cc2c([nH]c3ccccc32)c(-c2cccc(Br)c2)n1,-17%,-28%,3.3µM*,2.3µM*,i
COc1cc(NC(=O)c2ccccc2F)ccc1NC(=O)c1ccccc1Cl,-25%,-10%,72%,5%,-2%
O=C(O)c1ccccc1SSc1ccccc1C(=O)O,-6%,1%,21%,20%,i
Cc1ccc(-c2nc3n(n2)Cc2ccccc2-3)cc1,-19%,-3%,i,322%,-3%
Cn1c(=O)[nH]c(=O)c2c1nc(N1CCCCC1)n2CCCSc1nc2ccccc2s1,-28%,0%,4.1µM*,?,-2%
N#C/C(=C/C=C/c1ccccc1)C(=O)Nc1ccccc1,.,-3%,?,3.3µM*,.
O=C(Oc1ccc2ccc(OC(=O)N3CCOCC3)cc2c1)N1CCOCC1,-9%,-7%,10µM*,47%,.
O=C(N/N=C/c1ccc(Br)s1)c1ccccc1[N+](=O)[O-],.,5%,2%,6%,.
O=c1[nH]c(C2CCN(S(=O)(=O)c3ccc(C(F)(F)F)cc3)CC2)nc2c1nnn2Cc1ccc(F)cc1,-16%,-9%,38%,12µM*,i
O=C(c1ccccc1)N1CCN(CC(O)COc2ccc(Br)cc2)CC1 (centres undefined),.,5%,9.3µM*,-6%,.
C#CCOCCOCCOCCNc1nc(N2CCN(C(=O)[C@H]([C@@H](C)O)n3cc(CCCCN)nn3)CC2)nc(N2CCN(C(=O)[C@H](CCCCN)n3cc(CC(C)O)nn3)CC2)n1 (some centres undefined),-9%,2%,-10%,15%,-25%
COc1ccc(CCNC(=O)C(=O)NCC(c2ccco2)S(=O)(=O)c2ccc(C)cc2)cc1 (centres undefined),-12%,.,.,.,-11%
CSc1nc(Oc2ccc3ccccc3c2)c2ccccc2n1,-17%,20%,?,10µM*,.
COc1ccc(S(=O)(=O)NCC(c2ccco2)N2CCc3ccccc32)cc1 (centres undefined),-9%,-25%,?,9.3µM*,-22%
CCCn1c(SCC(O)c2cccc(OC)c2)nc2ccccc21 (centres undefined),-9%,.,.,.,-11%
COc1ccc2c(Sc3ccccc3)c(C(=O)N3CCC(C)CC3)[nH]c2c1,-15%,.,.,.,-17%
CC(C)(C)c1cc(OS(C)(=O)=O)ccc1O,-18%,-11%,35%,24%,-8%
Cc1noc(C)c1COc1ccc(C(=O)NCC(c2c(F)cccc2Cl)N(C)C)cc1 (centres undefined),-6%,-13%,9.3µM*,?,-18%
SMILES,Vaccinia Venus,AMA1-RON2 inh,Pf growth 96h,Pf growth 48h,VACV mCherry inh
N#Cc1ccccc1NC(=O)CSC1=Nc2ccccc2C2CC=NN12 (centres undefined),4%,16%,5%,-21%,0%
C#CCOCCOCCOCCNc1nc(N2CCN(C(=O)CCCCCCCCCCNC(=O)Cn3cc(C[C@@H](C)O)nn3)CC2)nc(N2CCN(C(=O)CCCCCCCCCCNC(=O)[C@@H](CCSC)n3cc(CCO)nn3)CC2)n1,?,-3%,0.15µM*,0.19µM*,i
Cc1ccc(C(=O)N/C(=C\c2ccco2)C(=O)NCCCn2ccnc2)cc1C,-4%,17µM*,-1%,-9%,i
COc1ccc(-c2noc(CCC(=O)NC3CCCCC3)n2)cc1,.,-3%,12µM*,25%,.
COc1ccc(CCNC(=O)c2cc(S(=O)(=O)N3CCCC(C)C3)cn2C)cc1OC (centres undefined),0%,.,.,.,-8%
COc1ccc(-n2nc3cc(C)c(NC(=O)c4ccc(-c5ccc(Br)cc5)o4)cc3n2)cc1,-8%,.,.,.,-8%
Cc1onc(-c2ccccc2Cl)c1-c1nc(-c2ccccn2)no1,-28%,15%,22%,21%,-16%
COc1ccc(OC)c(-c2csc(NC(=O)c3ccc(F)cc3)n2)c1,.,2%,?,?,.
COc1cc(OC)cc(-c2c(-c3cccs3)c3cc(-c4ccc(C(N)=O)cc4)ccc3n2C)c1,?,-11%,.,.,-16%
CSc1ncccc1C(=O)NCCN1Cc2ccccc2OC(c2ccccc2F)C1 (centres undefined),2%,.,.,.,-11%
CC(=O)Nc1ccc(NC(=O)c2cc(CN3CCCC3)on2)cc1,-1%,.,.,.,1%
O=C(CSc1ccccn1)Nc1nc2ccccc2s1,-12%,-1%,2.9µM*,45%,i
Cc1ccc(O)c([C@H](CCN(C(C)C)C(C)C)c2ccccc2)c1,-10%,-5%,-6%,1.7µM*,-1%
OC(CN1CCN(Cc2ccccc2)CC1)Cn1c2ccccc2c2ccccc21 (centres undefined),-23%,-26%,11%,2.6µM*,i
O=C(COc1ccc(Cl)cc1)NNC(=S)NCc1ccccc1,7%,108%,27%,?,i
O=C(CN1CCOCC1)N1CCCc2ccccc21,-7%,-6%,?,12%,i
CC[N+](CC)(CCNC(=O)C(=O)NCC[N+](CC)(CC)Cc1ccccc1Cl)Cc1ccccc1Cl,.,.,6µM*,?,.
Cc1ccc(NC(=O)N2CC3CCCN3c3ccccc32)cc1Cl (centres undefined),-14%,.,.,.,-8%
O=C(N/N=C/c1ccc[nH]1)c1ccc(COc2cccc3cccnc23)cc1,?,14%,?,10µM*,1.6µM*
COc1ccccc1CNC(=O)COc1ccc(S(=O)(=O)N2CCCC2)cc1,-20%,-14%,-28%,13µM*,i
COc1ccc(OC)c(NC(=O)C2CCN(S(=O)(=O)c3c(C)noc3/C=C/c3ccc(C)cc3)CC2)c1,-22%,.,.,.,-28%
O=C(Nc1nc(-c2cccs2)cs1)c1ccc(Cl)s1,-24%,0%,?,20%,i
CC(C)[C@H](NC(=O)c1cccc(S(=O)(=O)N2CCOCC2)c1)C(=O)Nc1nc2ccccc2s1,-27%,-3%,10µM*,15µM*,-2%
O=C(c1cc(Cl)ccc1Cl)N1CCOCC1,-7%,-4%,13µM*,25%,-22%
O=C(CCC(=O)OCC(=O)c1ccc(Br)cc1)NC1CCCCC1,0%,2%,.,-7%,-14%
O=C(c1ccc(-c2ccccc2)cc1)N1CCCC1,-20%,14%,59%,64%,-8%
